The text below walks through data of PubChem BioAssay (NCI).

This is part of a sample that, as a whole, favours compounds with a hit. Of some 83,000 tested, about 20% had one in any assay.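 How to read the values: 0–100, growth inhibition (40 = 60% inhibited); 0, no net growth; -100 to 0, cell death (-40 = 40% of starting cells died; -100 = all dead).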 A number with no mark means an inactive call. Activity calls are given as the source filed them. Rule for the calls: active = growth percent below 10; inactive = the rest.

Among the test systems are DU-145 prostate; K-562 leukemia; MALME-3M melanoma; MDA-MB-231 breast; RXF 393 renal; SF-268 CNS; SF-295 CNS; SF-539 CNS; UACC-257 melanoma; M14 melanoma; HCT-15 colon; HT29 colon; SNB-75 CNS; SNB-19 CNS; U251 CNS; PC-3 prostate; SK-MEL-5 melanoma; UACC-62 melanoma; LOX IMVI melanoma; SK-MEL-28 melanoma.
What all share (test): NCI-60 one-dose screen, 48 h (100 = growth as untreated, 0 = no growth, -100 = all killed)
Common to all, as to settings: 10 µM unless noted

`Cc1nc2c(c(N3CCCc4ccccc43)n1)CCC2`: the growth was -8.95% (active) in the assay with DU-145 prostate; 4.8% (active) with K-562 leukemia; 54.2% in the assay with MALME-3M melanoma; 18.1% in the assay with MDA-MB-231 breast; 33% in the assay on RXF 393 renal; 16.9% in the assay on SF-268 CNS. For the same compound, the growth in the assay with SF-295 CNS was 9.59% (active); in the assay on SF-539 CNS, 1.1% (active); in the assay on UACC-257 melanoma it was 26.3%; with M14 melanoma, -17.6% (active); with HCT-15 colon it was 4.84% (active); with HT29 colon, 3.44% (active). The growth with SNB-75 CNS was 20.4%; in the assay with SNB-19 CNS, 40%; with U251 CNS, 7.57% (active); in the assay with PC-3 prostate, 12.8%; in the assay with SK-MEL-5 melanoma it was -49% (active); with UACC-62 melanoma it was 24.3%. The growth with LOX IMVI melanoma is 21.2%; with SK-MEL-28 melanoma, 60.4%.
On to `CCN(CC)CCCC(C)Nc1c2ccc(Cl)cc2nc2ccc(O)cc12` (stereo not given), for which the growth was 41.3% with DU-145 prostate; -3.7% (active) in the assay on K-562 leukemia; 51.2% with MALME-3M melanoma; 47.4% in the assay with MDA-MB-231 breast; -19.9% (active) in the assay on RXF 393 renal; 58.5% with SF-268 CNS. Moreover, the growth is 61% in the assay with SF-295 CNS; 15.6% with SF-539 CNS; -58.4% (active) in the assay on UACC-257 melanoma; 14.2% in the assay on M14 melanoma; 42.3% in the assay with HCT-15 colon; 48.2% in the assay on HT29 colon. Also, the growth was 35.3% in the assay with SNB-75 CNS; 44.8% with SNB-19 CNS; 32.5% in the assay with U251 CNS; 48.7% with PC-3 prostate; 34.7% in the assay on SK-MEL-5 melanoma; 82.3% in the assay with UACC-62 melanoma. Moreover, the growth with LOX IMVI melanoma is 0.124% (active); in the assay on SK-MEL-28 melanoma, 57.5%.
`Cc1cccc(NC(=O)CSc2nc3ccccc3[nH]2)c1`: the growth is 107% with DU-145 prostate; 102% with K-562 leukemia; 105% in the assay on MALME-3M melanoma; 88.5% in the assay with MDA-MB-231 breast; 99% with RXF 393 renal; 95.2% in the assay on SF-268 CNS. For the same compound, the growth in the assay with SF-295 CNS is 105%; in the assay with SF-539 CNS, 98.1%; in the assay with UACC-257 melanoma, 111%; with M14 melanoma it was 107%; in the assay on HCT-15 colon, 104%; with HT29 colon it was 122%. Moreover, the growth is 84.2% in the assay with SNB-75 CNS; 94.9% in the assay on SNB-19 CNS; 101% in the assay on U251 CNS; 91% with PC-3 prostate; 103% with SK-MEL-5 melanoma; 85.1% in the assay on UACC-62 melanoma. For the same compound, the figures for the growth in the assay with LOX IMVI melanoma and in the assay on SK-MEL-28 melanoma were 96.8% and 101%, respectively.
With `Cc1c2c(c(C)c3c1oc1cc(O)ccc13)C(=O)N(CCN1CCCCC1)C2=O`, the growth in the assay on DU-145 prostate is 68.4%; with K-562 leukemia it was 3.97% (active); in the assay with MALME-3M melanoma, 100%; with MDA-MB-231 breast, 83%; in the assay on RXF 393 renal, 87.1%; with SF-268 CNS, 73.4%. The growth was 102% with SF-295 CNS; 91.6% with SF-539 CNS; 110% in the assay on UACC-257 melanoma; 91.7% in the assay on M14 melanoma; 95.4% in the assay on HCT-15 colon; 61.3% in the assay with HT29 colon. For the same compound, the growth with SNB-75 CNS was 87.3%; in the assay on SNB-19 CNS it was 88.9%; with U251 CNS it was 86.4%; in the assay on PC-3 prostate it was 83.8%; in the assay with SK-MEL-5 melanoma it was 96%; with UACC-62 melanoma, 99.2%. Besides, the growth in the assay on LOX IMVI melanoma was 95.4%; in the assay with SK-MEL-28 melanoma it was 106%.
For `O=C(O)c1ccc2c(c1Cl)C(=O)c1ccccc1C2=O`, the growth with DU-145 prostate was 107%; with K-562 leukemia it was 73.7%; in the assay with MALME-3M melanoma, 132%; with MDA-MB-231 breast it was 112%; in the assay with RXF 393 renal, 165%; in the assay with SF-268 CNS, 113%. The growth in the assay on SF-295 CNS was 108%; in the assay with SF-539 CNS, 102%; with UACC-257 melanoma, 109%; in the assay on M14 melanoma, 103%; with HCT-15 colon, 95.9%; with HT29 colon it was 87.5%. Also, the growth in the assay on SNB-75 CNS was 73.1%; in the assay on SNB-19 CNS, 98.8%; in the assay on U251 CNS, 99.1%; in the assay with PC-3 prostate, 116%; in the assay on SK-MEL-5 melanoma, 102%; in the assay on UACC-62 melanoma, 97.7%. In addition, the growth in the assay on LOX IMVI melanoma was 97.2%; with SK-MEL-28 melanoma, 107%.
On to `O=C(Nc1cccc(Cl)c1)c1cc(N=Nc2ccc([N+](=O)[O-])cc2Cl)ccc1O`, for which the growth is 116% in the assay on DU-145 prostate; 26.3% in the assay with K-562 leukemia; 43.7% with MALME-3M melanoma; 64.1% with MDA-MB-231 breast; 29.6% in the assay with RXF 393 renal; 90.6% in the assay on SF-268 CNS. Moreover, the growth is 55.1% with SF-295 CNS; 54.2% with SF-539 CNS; -1.95% (active) in the assay on UACC-257 melanoma; 103% with M14 melanoma; 72.5% in the assay with HCT-15 colon; 76.7% with HT29 colon. Also, the growth in the assay on SNB-75 CNS is 66.4%; in the assay on SNB-19 CNS, 73.2%; in the assay with U251 CNS, 63.9%; with PC-3 prostate it was 34.8%; in the assay on SK-MEL-5 melanoma, 43.3%; in the assay on UACC-62 melanoma it was 79.2%. In addition, the growth was 98.3% in the assay with LOX IMVI melanoma and 85.5% with SK-MEL-28 melanoma.
As for `Cc1c(C(=O)NC(Cc2ccccc2)C(O)C(=O)NCc2ccc(F)cc2)[nH]c2ccccc2c1=O` (stereo not given), the growth was 109% with DU-145 prostate; 94.2% in the assay on K-562 leukemia; 111% in the assay with MALME-3M melanoma; 102% in the assay on MDA-MB-231 breast; 114% in the assay on RXF 393 renal; 104% in the assay on SF-268 CNS. The growth in the assay with SF-295 CNS was 103%; in the assay on SF-539 CNS, 108%; in the assay on UACC-257 melanoma, 103%; with M14 melanoma, 109%; with HCT-15 colon, 103%; with HT29 colon, 102%. Further, the growth with SNB-75 CNS was 99.1%; with SNB-19 CNS, 100%; with U251 CNS it was 90.2%; with PC-3 prostate, 103%; in the assay with SK-MEL-5 melanoma it was 103%; in the assay on UACC-62 melanoma, 111%. Further, the results for the growth in the assay with LOX IMVI melanoma and in the assay with SK-MEL-28 melanoma were 101% and 107%, respectively.
`CNC(=O)c1cc(Oc2cccc3nc(Nc4ccc(F)c(Cl)c4)ccc23)ccn1`: the growth in the assay with DU-145 prostate is 93.2%; in the assay on K-562 leukemia, 26%; with MALME-3M melanoma, 40.2%; with MDA-MB-231 breast it was 62.7%; with RXF 393 renal it was 75.3%; with SF-268 CNS, 54.5%. The growth was 87% in the assay on SF-295 CNS; 55.9% in the assay on SF-539 CNS; 40% in the assay on UACC-257 melanoma; 51.8% with M14 melanoma; 16.5% in the assay on HCT-15 colon; 81.4% in the assay with HT29 colon. For the same compound, the growth is 87.6% with SNB-75 CNS; 43.6% in the assay with SNB-19 CNS; 26.7% in the assay with U251 CNS; 30.8% in the assay with PC-3 prostate; 12.3% with SK-MEL-5 melanoma; 25.3% in the assay on UACC-62 melanoma. Further, the growth with LOX IMVI melanoma is 27%; with SK-MEL-28 melanoma it was 65.7%.
